# In the supplement of paper PMC3334620:
# Over roughly 33,000 sequences, “E-score (-0.5 to 0.5)” has its median near -0.016; the highest 2% begin near 0.3. For the sample, the highest values were picked, then their nearest neighbours and some sequences at random.
# Target: T1, Yer184c (UniProt P39961)
# T1 sequence: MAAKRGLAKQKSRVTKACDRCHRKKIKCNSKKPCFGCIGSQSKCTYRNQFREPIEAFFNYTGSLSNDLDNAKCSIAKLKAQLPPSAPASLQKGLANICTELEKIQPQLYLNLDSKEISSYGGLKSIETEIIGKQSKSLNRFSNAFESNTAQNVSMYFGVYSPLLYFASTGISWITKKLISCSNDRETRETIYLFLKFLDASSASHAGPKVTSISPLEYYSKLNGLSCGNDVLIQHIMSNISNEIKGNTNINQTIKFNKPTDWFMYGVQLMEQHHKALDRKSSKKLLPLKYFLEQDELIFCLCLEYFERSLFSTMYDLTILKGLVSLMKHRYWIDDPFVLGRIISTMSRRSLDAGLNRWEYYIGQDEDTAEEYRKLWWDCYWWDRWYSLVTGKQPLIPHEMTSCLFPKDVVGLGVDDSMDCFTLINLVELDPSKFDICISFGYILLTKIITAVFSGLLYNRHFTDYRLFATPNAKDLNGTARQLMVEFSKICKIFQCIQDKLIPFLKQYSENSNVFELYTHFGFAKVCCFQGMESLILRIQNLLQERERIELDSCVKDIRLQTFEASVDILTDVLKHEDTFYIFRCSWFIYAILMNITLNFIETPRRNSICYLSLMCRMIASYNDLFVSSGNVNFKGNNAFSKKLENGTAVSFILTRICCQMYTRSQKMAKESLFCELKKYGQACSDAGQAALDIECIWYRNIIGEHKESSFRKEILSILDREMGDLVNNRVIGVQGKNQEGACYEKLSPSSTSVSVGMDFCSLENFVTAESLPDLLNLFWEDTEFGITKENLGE
# Assay: PBM E-score (8-mer binding enrichment) (E-score (-0.5 to 0.5)); higher = stronger / more preferred TF binding
# Details: protein concentration: 100 nM; construct: GST-full length
# Outline: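 Each ungapped eight-base word and its reverse complement, pooled, received an E-score from the Universal PBM Analysis Suite. Underlying scans, normalised with masliner, recorded fluorescent anti-GST bound to GST-tagged yeast transcription factors. These were applied at about 100-200 nM to universal all-10-mer Agilent arrays double-stranded by primer extension.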
row,Sequence,PBM E-score
1,AGGAAACA,0.165
2,AATAGCGG,0.0178
3,TAGCCGAA,0.276
4,CCAGCTAA,-0.204
5,GCCCGAAC,0.0908
6,GCGGGACC,-0.0189
7,ATTGTTGA,0.141
8,GAACTTGC,0.0842
9,ATTCCGAC,0.211
10,AATTCCGT,0.328
11,ATCACGGC,0.197
12,CGCATGAG,-0.284
13,CGGATGAG,0.171
14,ACGCGCAA,0.156
15,AAAATGTA,-0.017
16,ACTCCGGG,0.265
17,ACCCAAGG,-0.162
18,CCCGGAAA,0.396
19,AGTCCGAA,0.343
20,AGGGACTG,-0.316
21,AACGCCGC,0.116
22,CGGTTGAC,0.113

row,Sequence,PBM E-score
1,AATTTCCC,0.0065
2,AGAGCTCA,-0.142
3,CAGTCTTA,-0.0806
4,TCCCGAGA,0.305
5,GACGGAAC,0.125
6,AAAAACAG,0.115
7,ATCTCCGC,0.14
8,CGTTACCC,-0.104
9,TATCTGAA,0.108
10,AAGCAGTA,-0.209
11,GCGCGGAA,0.138
12,TCGGGAAA,0.309
13,ATTCGGCA,0.318
14,TCAGGGGA,-0.252
15,AAAGCTTT,0.237
16,CCGGCTCC,0.293
17,AACCGCGG,0.372
18,ATAGCTGC,0.0565
19,AGTCGGAC,0.0344
20,CTCCGAAG,0.303
21,CTTCGCGA,0.0769
22,AATGTTCG,0.0469

row,Sequence,PBM E-score
1,CCGGACCA,0.297
2,ATAATAAA,0.276
3,ACGAATTC,0.113
4,GGATTCCC,-0.173
5,TCGGATAA,0.379
6,AAGGCTAT,-0.0663
7,ATTGTGAG,0.09
8,CATCCGTC,-0.0104
9,AATTCCGA,0.389
10,AAATATCA,0.124
11,CTTCCGAC,0.173
12,GATTCGTA,0.125
13,GAATACGA,0.118
14,ACCGGACG,0.305
15,AGTCTGAG,-0.14
16,GCGCAAGA,0.188
17,AATTTTAC,0.176
18,CGGAACGC,0.241
19,ACGGCGTA,0.0111
20,AATAGTGT,0.267
21,AAACTCCG,0.319
22,AGCCGGGC,0.172

row,Sequence,PBM E-score
1,ATTGGTGG,-0.0975
2,GATATATA,0.349
3,ATACCCGA,0.111
4,AAGTATCC,0.0522
5,ACGAGCCG,0.22
6,GATAAACC,0.208
7,AAAGTTAT,0.134
8,ATGGCCGG,0.215
9,ACCCAATC,-0.00791
10,GCCGAGAC,0.327
11,ATTCTGCA,0.124
12,ATAACGGA,0.278
13,GATCCGGA,0.395
14,AGGGCCCG,0.0448
15,AATCTGTA,0.116
16,CACGGCAG,0.0946
17,ATTTGCCG,0.306
18,GTTCGGAA,0.402
19,CAAAACCG,0.116
20,AGGTCCGA,0.197
